Assay results taken from PubChem BioAssay (NCATS).
Values joined by “and” are separate entries in the source; they are usually repeats but may differ in a detail not shown here. Identical values can stand only once. Records with an inconclusive call do not appear. A call without a number means that no potency is given here. Values without a mark were called inactive. Active and inactive are the calls of the source. Calls follow the shape of the dose curve; as a rule, active = well fitted curve in the direction sought with a large enough effect; inconclusive = small, poorly fitted or top-dose-only effect, or another doubt; inactive = no such curve, though single readings can be large; an effect the other way counts as inactive or inconclusive.

Legend:
[1] = test system: Zika virus NS2B-NS3 protease (unlinked complex); assay: Confirmatory screen GU AMC qHTS for Zika virus inhibitors (AID 1347153); conditions: Recombinant NS2B-NS3 protease, AMC substrate fluorescence; series mostly up to 57.1 µM; also: nearly all actives have a fitted effect of over 70% in size
How it was run: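 Fluorescence change (ex 340/em 450 nm) over 15 min, ~20% substrate conversion, normalized to no-inhibitor and no-enzyme controls, then Hill-fitted. Unlinked protease at 25 nM; AMC peptide 10 µM.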

[2] = Confirmatory screen NINDS Rhodamine qHTS for Zika virus inhibitors (AID 1347161); conditions: purified enzyme assay, Rhodamine110 substrate fluorescence, 15 min; series mostly up to 114 µM; also: nearly all actives have a fitted effect of over 60% in size; also: potency is read from the fitted curve at half-maximal effect;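 as to activity change, negative = inhibition: purified Zika NS2B-NS3 protease with linked NS2B cofactor domain and Rhodamine110 peptide substrate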
How it was run: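 In 10 mM Tris-HCl pH 8.0 containing 0.01% Tween 20, linked NS2B-NS3 protease (25 nM final) is exposed to test compounds for 15 min. Cleavage of 1.5 microM Rhodamine110 substrate is tracked by fluorescence over 15 min.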

[3] = Vero cells viability qHTS for Zika virus inhibitors (AID 1347167); conditions: cytotoxicity counter-screen (Zika); series mostly up to 45.9 µM
How it was run: (§1)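 To flag cytotoxic protease inhibitors, viability is measured by ATP-dependent luminescence (CellTiter Glo) after cells attached overnight receive compound for 24 to 48 hours in DMEM with 4% FBS.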

[4] = HepG2 cells viability qHTS for Zika virus inhibitors (AID 1347168); conditions: Zika counter-screen; series mostly up to 45.9 µM
How it was run: as §1

[5] = Tertiary RLuc qRT-PCR qHTS assay for Zika virus inhibitors (AID 1347169); conditions: infected Vero cells, reporter luminescence, 48-72 h; series mostly up to 45.9 µM; also: top concentration of the series differs between compounds; nearly all actives have a fitted effect of over 55% in size
How it was run: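 Vero cells (1,000 per well) plated overnight at 37 degrees C, treated with compound in DMSO, then infected with recombinant ZIKV-RLuc (Cambodian) at MOI 1-2 for 48-72 hrs. Live-cell Renilla luciferase substrate added; luminescence read after 1-1.5 hrs.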

[6] = qHTS of pediatric cancer cell lines to identify multiple opportunities for drug repurposing: Primary screen for Rh30 cells (AID 1347107); conditions: Rh30 rhabdomyosarcoma viability, CellTiter-Glo luminescence, 48 h; series mostly up to 46 µM; also: nearly all actives have a fitted effect of over 75% in size
How it was run: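 Cells (500-1,000/well) in growth media were settled 5 h at 37 degrees C, then given compounds for 48 h. Viability was read as CellTiter-Glo luminescence. Primary runs used MIPE at 11 points (0.78 nM-46 µM) and NPC at 8 points (0.59 nM-46 µM); follow-ups used 11 points.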

[7] = qHTS of pediatric cancer cell lines to identify multiple opportunities for drug repurposing: Primary screen for Rh41 cells (AID 1347108); conditions: Rh41 rhabdomyosarcoma viability, CellTiter-Glo luminescence, 48 h; series mostly up to 46 µM;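 also: luminescence drop marks cytotoxic hits; nearly all actives have a fitted effect of over 70% in size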
How it was run: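 Cells seeded at 500-1,000 cells/well in growth media, rested 5 hours at 37 degrees C, 5% CO2, then dosed; MIPE compounds at 11-point (from 0.78 nM) and NPC at 8-point (from 0.59 nM) final concentrations. Viability by CellTiter-Glo luminescence after 48 hours.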

[8] = qHTS to identify inhibitors of the type 1 interferon - major histocompatibility complex class I in skeletal muscle: primary screen against the NCATS Pharmaceutical Collection (AID 1347407); conditions: human skeletal muscle cells, IFN-b-induced MHC-I HiBiT luminescence, 24 h; series mostly up to 45.9 µM;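 also: luminescence of HiBiT knocked into endogenous HLA-B as interferon-induced MHC class I level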
How it was run: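 Immortalized human myoblasts (C25cl48) with HiBiT knocked into endogenous HLA-B*08:01 were stimulated with 4 ng/ml IFN-beta and treated with compounds (8-point, 1:5, top 46 uM final) for 24 h at 37 C; HiBiT lytic luminescence read.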

[9] = test system: Zika virus NS2B-NS3 protease; assay: Primary screen GU AMC qHTS for Zika virus inhibitors (AID 1347154); conditions: Zika NS2B-NS3 unlinked protease, AMC fluorogenic substrate; series mostly up to 54.1 µM; also: nearly all actives have a fitted effect of over 70% in size
How it was run: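 Unlinked Zika NS2B hydrophilic domain/NS3 protease domain noncovalent complex (25 nM final) in 10 mM Tris-HCl pH 8.0, 0.01% Tween 20, with AMC peptide substrate. Fluorescence (ex 340, em 450 nm) change over 15 min, room temperature; percent inhibition fitted to 4-parameter Hill equation.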

Furin (Homo sapiens) = Furin (Homo sapiens) (UniProt P09958); assay: Furin counterscreen qHTS for Zika virus inhibitors (AID 1347149); conditions: furin enzymatic counterscreen, fluorogenic substrate; series mostly up to 114 µM;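 also: purified recombinant full-length human furin enzyme at 5 nM; fluorescence gain from furin cutting a BOC-RVRR-AMC peptide substrate over 15 min; top concentration of the series differs between compounds; nearly all actives have a fitted effect of over 70% in size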
How it was run: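 Counterscreen measures cleavage of 2 microM BOC-RVRR-AMC, below its ~15 microM Km, by 5 nM full-length human furin at pH 7.0 after a 15-min compound preincubation. Inhibition derives from the 15-min fluorescence increase at 37C.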

[10] = test system: Zika virus NS2B-NS3 protease (linked construct); assay: Confirmatory screen NINDS AMC qHTS for Zika virus inhibitors (AID 1347152); conditions: Purified linked NS2B-NS3, AMC substrate fluorescence
How it was run: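 Purified NS2B-NS3 protease with NS2B hydrophilic domain linked to NS3 protease domain by flexible linker, 1 nM final in 10 mM Tris-HCl pH 8.0, 0.01% Tween 20. Compounds preincubated 15 min, room temperature; Bz-Nle-KRR-AMC 10 microM (Km 18.3 µM); 15-min fluorescence change, 4-parameter Hill fit.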

[11] = Confirmatory screen GU Rhodamine qHTS for Zika virus inhibitors qHTS (AID 1347157); conditions: purified enzyme assay, Rhodamine110 substrate fluorescence, 15 min; series mostly up to 114 µM
How it was run: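 Unlinked NS2B/NS3, 25 nM; Rhod110 peptide, 1.5 microM; compounds, up to 114 microM. Reaction run 15 min at RT in 10 mM Tris-HCl pH 8.0, 0.01% Tween 20; kinetic fluorescence change fitted with a 4-parameter Hill model.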

[12] = test system: Zika virus NS2B-NS3 protease (unlinked complex); assay: Primary screen GU Rhodamine qHTS for Zika virus inhibitors: Unlinked NS2B-NS3 protease assay (AID 1347159); conditions: Recombinant ZIKV NS2B-NS3 protease, Rhodamine110 substrate fluorescence; series mostly up to 107 µM; also: nearly all actives have a fitted effect of over 60% in size; also: potency is read from the fitted curve at half-maximal effect
How it was run: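 Enzyme 25 nM in Tris-HCl pH 8.0 + 0.01% Tween 20; compounds up to 114 microM, 15 min RT dark; + Rhod110 substrate 1.5 microM; read t0 and 15 min; delta fluorescence → % inhibition → 4-parameter Hill fit.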

[13] = test system: Zika virus NS2B-NS3 protease (linked construct); assay: Primary screen NINDS Rhodamine qHTS for Zika virus inhibitors (AID 1347160); conditions: purified NS2B-NS3 protease, Rhodamine110 substrate fluorescence; series mostly up to 57.1 µM; also: nearly all actives have a fitted effect of over 55% in size; also: potency is read from the fitted curve at half-maximal effect
How it was run: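 Enzyme (25 nM, linked NS2B-NS3) was preincubated 15 min with compound in 10 mM Tris-HCl pH 8.0, 0.01% Tween 20. Rhodamine110 substrate (1.5 microM) was then added and fluorescence read at start and after 15 min.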

[14] = test system: Zika virus NS2B-NS3 protease (linked); assay: 384 well plate NINDS AMC confirmatory qHTS for Zika virus inhibitors (AID 1347163); conditions: Recombinant NS2B-NS3 protease, Ac-VKTGKR-AMC fluorescence; also: potency is read from the fitted curve at half-maximal effect; nearly all actives have a fitted effect of over 50% in size
How it was run: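 Fluorescence at 355/460 nm was read after 25 minutes of cleavage of 30 microM Ac-VKTGKR-AMC at room temperature, in the dark. Before substrate addition, compounds (up to 1 mM final) sat ~15 minutes with 5, 30 or 60 nM linked protease. Signals were normalized to no-enzyme and no-inhibitor wells.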

[15] = test system: Zika virus NS2B-NS3 protease (linked construct); assay: 384 well plate NINDS Rhodamine confirmatory qHTS for Zika virus inhibitors (AID 1347164); conditions: rhodamine-110 peptide substrate fluorescence;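 also: fluorescence from protease cleavage of Ac-LKRR-rhodamine 110 substrate; potency is read from the fitted curve at half-maximal effect; nearly all actives have a fitted effect of over 65% in size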
How it was run: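 Linked protease at a final 5 nM, 30 nM or 60 nM was preincubated ~15 min with compounds, then given 10 microM Ac-LKRR-Rhodamine 110. Fluorescence (ex 485/em 538 nm) after 25 min in the dark at room temperature.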

[16] = biological target: N-terminal Xaa-Pro-Lys N-methyltransferase 1 (Homo sapiens) (UniProt Q9BV86); assay: qHTS Assay for Inhibitors of N-terminal methyltransferase 1 (NTMT1): LOPAC validation of the NTMT1 SAHH-coupled ThioGlo3 Assay (AID 1347143); conditions: recombinant NTMT1, SAHH-coupled ThioGlo3 fluorescence
How it was run: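 In this qHTS pilot against the LOPAC set, 125nM NTMT1 met compounds tested at multiple concentrations, and fluorescence was normalized to background.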

[17] = test system: Zika virus NS2B-NS3 protease (unlinked); assay: Optimization of GU AMC qHTS for Zika virus inhibitors: Unlinked NS2B-NS3 protease assay (AID 1347151); conditions: recombinant ZIKV NS2B-NS3 protease, fluorogenic AMC substrate; series mostly up to 114 µM; also: potency is read from the fitted curve at half-maximal effect; nearly all actives have a fitted effect of over 80% in size
How it was run: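 Noncovalent complex of NS2B hydrophilic domain and NS3 protease domain, 25 nM final, in 10 mM Tris-HCl pH 8.0, 0.01% Tween 20. AMC fluorescence change over 15 min at room temperature was fitted to a 4-parameter Hill equation.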

[18] = qHTS to identify inhibitors of the type 1 interferon - major histocompatibility complex class I in skeletal muscle: primary screen against the NCATS LOPAC collection (AID 1347405); conditions: iHSKM muscle cells, IFN-b-induced MHC-I HiBiT luminescence, 24 h; series mostly up to 45.9 µM;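 also: lytic HiBiT luminescence reporting HLA-B protein level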
How it was run: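 After 24 h at 37 C with compounds (7-point, 1:4.3 dilutions, 46 uM top final) plus 4 ng/ml IFN-beta, luminescence from lytic HiBiT detection was measured. HLA-B*08:01 in C25cl48 myoblasts carried an endogenous C-terminal HiBiT tag; medium lacked dexamethasone.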

[19] = ZIKV-mCherry secondary qHTS for Zika virus inhibitors (AID 1347158); conditions: Vero cells, ZIKV-mCherry infection imaging, 48-72 h; series mostly up to 49.2 µM; also: top concentration of the series differs between compounds
How it was run: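 Percent infection is the share of Hoechst-identified Vero nuclei with mCherry signal above 450 RFU (3 SD over negative controls). Cells were infected with recombinant ZIKV-mCherry at MOI 1 after compound addition and imaged 48–72 h later.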

Furin (Homo sapiens), sequence (P09958 whole entry, looked up): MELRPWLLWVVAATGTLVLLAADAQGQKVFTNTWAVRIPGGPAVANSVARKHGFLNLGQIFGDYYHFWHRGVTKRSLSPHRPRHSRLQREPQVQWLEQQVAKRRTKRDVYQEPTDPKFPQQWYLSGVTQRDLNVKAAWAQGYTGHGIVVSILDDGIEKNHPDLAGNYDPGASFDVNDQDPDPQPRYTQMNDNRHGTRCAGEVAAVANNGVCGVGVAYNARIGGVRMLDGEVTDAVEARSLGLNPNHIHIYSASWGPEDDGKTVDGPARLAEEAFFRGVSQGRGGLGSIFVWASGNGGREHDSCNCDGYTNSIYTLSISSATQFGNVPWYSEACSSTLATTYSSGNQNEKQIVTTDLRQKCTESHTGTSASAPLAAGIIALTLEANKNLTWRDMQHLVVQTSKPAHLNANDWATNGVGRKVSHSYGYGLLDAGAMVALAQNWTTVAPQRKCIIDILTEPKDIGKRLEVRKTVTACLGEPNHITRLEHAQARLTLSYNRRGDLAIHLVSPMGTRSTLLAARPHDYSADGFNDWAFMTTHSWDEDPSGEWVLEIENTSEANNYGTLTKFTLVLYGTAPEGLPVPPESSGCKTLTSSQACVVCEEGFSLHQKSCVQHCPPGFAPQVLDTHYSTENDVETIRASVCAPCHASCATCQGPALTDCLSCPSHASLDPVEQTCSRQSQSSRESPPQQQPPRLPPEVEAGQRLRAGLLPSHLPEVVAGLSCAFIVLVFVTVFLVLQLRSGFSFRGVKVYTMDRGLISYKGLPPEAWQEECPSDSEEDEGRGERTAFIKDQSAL
N-terminal Xaa-Pro-Lys N-methyltransferase 1 (Homo sapiens), sequence (Q9BV86 whole entry, looked up): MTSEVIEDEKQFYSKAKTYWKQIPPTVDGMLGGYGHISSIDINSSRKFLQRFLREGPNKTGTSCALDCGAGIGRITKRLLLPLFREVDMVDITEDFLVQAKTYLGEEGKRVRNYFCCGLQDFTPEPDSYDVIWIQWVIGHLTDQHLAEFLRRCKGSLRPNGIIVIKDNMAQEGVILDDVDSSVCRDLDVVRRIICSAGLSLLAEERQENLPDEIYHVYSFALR

## CO[C@H]1C[C@H](O[C@@H]2/C(C)=C/C[C@@H]3C[C@@H](C[C@]4(CC[C@H](C)[C@@H](C5CCCCC5)O4)O3)OC(=O)[C@@H]3C=C(C)/C(=N/O)[C@H]4OC/C(=C\C=C\[C@@H]2C)[C@]43O)O[C@@H](C)[C@@H]1O
[1]
  outcome: inactive
[2]
  Potency: inactive
[3]
  outcome: inactive
[4]
  outcome: inactive
[5]
  Potency: inactive

## CC(=O)Oc1cccc2c1C(=O)c1c(OC(C)=O)cc(C(=O)O)cc1C2=O
[6]
  outcome: inactive
[7]
  outcome: inactive
[8]
  outcome: inactive

## CNC(=O)[C@H](Cc1c[nH]c2ccccc12)NC(=O)[C@@H](CC(=O)NO)CC(C)C
[9]
  outcome: inactive

## O=C(O)Cc1nn(Cc2ccc(Br)cc2F)c(=O)c2ccccc12
[9]
  outcome: inactive

## O=C(O)Cc1cc(I)c(Oc2ccc(O)c(I)c2)c(I)c1
Furin (Homo sapiens)
  outcome: inactive
[10]
  Potency: 15.6 µM (active)
[11]
  Potency: 2.21 µM (active) and 10 µM (active)
[12]
  Potency: 7.08 µM (active)
[13]
  Potency: 3.16 µM (active)
[2]
  Potency: 2.21 µM (active) and 7.94 µM (active)
[14]
  Potency: 2.82 µM (active)
[15]
  Potency: 3.16 µM (active)
[3]
  outcome: inactive
[4]
  outcome: inactive
[5]
  activity change, negative = inhibition: 45.7% [at 0.566 µM]

## Oc1ccc(/C=C/c2cc(O)cc(O)c2)cc1
[6]
  outcome: inactive
[7]
  outcome: inactive
[16]
  Potency: 50.1 µM (active)
[17]
  Potency: 26.7 µM (active)
[18]
  outcome: inactive
[8]
  outcome: inactive

## O=C1c2ccccc2C(=O)c2c1ccc(O)c2O
[6]
  outcome: inactive
[7]
  outcome: inactive
[8]
  outcome: inactive

## CC1(C)C(\C=C/C=C\C=C/C=C2/N(CCCCS(=O)(=O)O)c3ccc4ccccc4c3C2(C)C)=[N+](CCCCS(=O)(=O)[O-])c2ccc3ccccc3c21
[11]
  Potency: 3.98 µM (active)
[19]
  outcome: inactive
[2]
  Potency: 5.62 µM (active)
[14]
  Potency: 39.8 µM (active)
[15]
  Potency: 4.47 µM (active)

## C/C(=C\C(=O)OCCCCCCCCC(=O)O)C[C@@H]1OC[C@H](C[C@@H]2O[C@H]2[C@@H](C)[C@H](C)O)[C@@H](O)[C@H]1O
[12]
  Potency: inactive
[13]
  Potency: inactive

## CCOC(=O)C1=C(COCCN)NC(C)=C(C(=O)OC)C1c1ccccc1Cl (centres undefined)
[9]
  outcome: inactive

## CC1CC(OC(=O)C(O)c2ccccc2)CC(C)(C)C1 (centres undefined)
[13]
  Potency: inactive
